Source: PubChem BioAssay
Unmarked numbers belong to inactive results.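 How the source made its calls: active means inhibition of the reporter signal at or above 50%; inactive means inhibition below 50%.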

test: inhibitors of poly I:C-induced TLR3 signaling, primary screen, cell-based, poly I:C stimulus, luciferase, 10K MLSCN set (AID 602277); details: HEK293-TLR3 RL24 IRF3 luciferase reporter, at 10 µM, hits give high values

SMILES | inhibition
CC(=O)Nc1ccc(Oc2cc(C#N)c(C#N)cc2N2CCCCCC2)cc1 | 21.8%
COc1ccc2cnn(-c3ccccc3)c(=O)c2c1OC | -25.4%
COC(=O)c1[nH]c2ccccc2c1NC(=O)CN1CCC(C(N)=O)(N2CCCCC2)CC1 | 30.6%
CCOC(=O)CSc1nc2cc(C(=O)NCc3ccco3)ccc2c(=O)n1-c1ccc(F)cc1 | -0.0676%
CSc1nnc2c3ccccc3n(Cc3ccccc3)c2n1 | 17%
O=C(c1cccs1)c1cn(CC(=O)N2CCc3ccccc3C2)c2ccccc12 | 8.88%
Cc1ccccc1CN1CCN(CC(=O)NCc2ccco2)C1=O | 22.7%
Cc1ccc(CC23CN4CCN(CC(C4)C2O)C3)c(C)c1 (stereo not given) | 14.1%
C[C@H](NC(=O)Nc1ccccc1F)C(=O)O | 24.2%
COc1cc(-c2c(C#N)c(N)nc3c2CCCC3)cc(OC)c1OC | 26.4%
Cc1ccc(S(=O)(=O)N2CCCC2C(=O)OCc2ccco2)cc1 (stereo not given) | -8.59%
COC(=O)c1ccc(CN(c2ccccc2OC)S(=O)(=O)c2cccs2)o1 | 7.96%
CCOc1ccc(C(c2nnnn2Cc2ccccc2)N2CCN(C(=O)c3ccco3)CC2)cc1 (stereo not given) | 9.07%
CCOC(=O)Cc1nnc(NC(=O)CSc2nnc3c4ccccc4n(C(C)C)c3n2)s1 | 25.8%
O=C(NC1CCCC1)c1cc(-c2cccs2)on1 | -146%
Cc1ccc(-c2c3c(=O)n(C)c(=O)n(C)c3cn2CCCN2CCOCC2)cc1 | 18.9%
Cc1nnc(C)c2c(C)n(-c3ccc(Br)cc3)c(C)c12 | 27.9%
O=C(CCCn1c(=O)c2sccc2n(CC(=O)NCc2ccco2)c1=O)NCc1ccco1 | 15%
CCOc1ccc2nc(NC(=O)C(NS(=O)(=O)c3cccs3)C(C)C)sc2c1 (stereo not given) | 20.4%
Cc1cc(NC(=O)COC(=O)c2cccc(S(=O)(=O)N3CCOCC3)c2)no1 | 24.4%

SMILES | inhibition
Cc1nc2sc(C(c3cccc(F)c3)N3CCN(C(=O)c4ccco4)CC3)c(O)n2n1 (stereo not given) | -22.6%
O=C(O)C1CC(=O)N(c2ccc(OCc3c(F)cccc3Cl)cc2)C1 (stereo not given) | 17.3%
N#C/C(C(=O)N1CCOCC1)=C1/SC=C(c2ccccc2)N1c1ccccc1 | 26.4%
CCCC(C)C1C(C#N)=C(N)Oc2cc(C)oc(=O)c21 (stereo not given) | 18.7%
Cc1cc(NC(=O)c2ccccc2Oc2ccccc2)no1 | 9.02%
CC(C)(C)c1cc(C(=S)N2CCN(CCO)CC2)cc(C(C)(C)C)c1O | 29.9%
CCC(C)NC(=O)C1CCCN(S(=O)(=O)c2ccc(-n3cnnn3)cc2)C1 (stereo not given) | -2.75%
CC1(C)C2CCC1(CS(=O)(=O)NCc1ccc(C(=O)O)cc1)C(=O)C2 (stereo not given) | 30.6%
Cc1nnc(NC(=O)Nc2cccc(Cl)c2)s1 | -88.8%
O=C(CN1CCOCC1)N1CCN(C(=O)CN2CCOCC2)CC1 | 17.7%
COc1ccc2c(c1OC)C(=O)OC2Nn1cncn1 (stereo not given) | 22.6%
N#Cc1cnc(SCC(=O)Nc2ccccc2C(F)(F)F)nc1N | 22.7%
O=C(NCc1ccco1)C1CC(=O)N(c2ccc(F)cc2)C1 (stereo not given) | 12%
CCOC(=O)C1CCCN(c2nc3ccccc3nc2C(C#N)C(=O)NCc2ccccc2)C1 (stereo not given) | 12.6%
CCOc1cc(C)c(Cl)cc1S(=O)(=O)N(C)C | 22.4%
Cc1c(C(=O)O)oc2ccc(S(=O)(=O)NCCC3=CCCCC3)cc12 | 15.9%
CCOC(=O)CSC1=Nc2ccccc2C2=NC(CC(=O)NCc3ccc(OC)cc3)C(=O)N12 (stereo not given) | 20.5%
COc1ccc(C(F)(F)F)cc1NC(=O)c1nc2nc(C)cc(C(F)F)n2n1 | 10.9%
CCSc1nc2c(c(=O)n(C)c(=O)n2C)n1Cc1ccc(Cl)cc1 | 4.67%
O=C(COC(=O)c1ccco1)NCc1cccs1 | 5.96%
